The pKD is −log10 of the KD, conventionally taken in molar units. Read a low pKD as a large KD.

From ChEMBL document CHEMBL5598561, “ASAP - In vitro binding kinetics” (2024) come the findings set out here.

Molecules are shown by their SMILES.

The target of this assay is Nonstructural protein 3 (Zika virus) (UniProt A0A024AXB9). Conditions: PRVABC59, Concentration 10.0 uM.
Chain of Nonstructural protein 3 (Zika virus) (A0A024AXB9 as listed by the source): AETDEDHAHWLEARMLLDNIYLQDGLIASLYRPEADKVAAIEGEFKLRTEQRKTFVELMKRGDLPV

As for `Cc1ccc(NC(=O)c2cc(Cl)cc3[nH]ncc23)cc1CN`, the pKD amounted to 5.13 (Immobilization level 3900.0 pg/mm2, Rmax 48.0 pg/mm2, ka 216599.094 M-1s-1, kd 1.609 1/s); 5.26 (Immobilization level 4900.0 pg/mm2, Rmax 54.0 pg/mm2, ka 242573.531 M-1s-1, kd 1.329 1/s); 5.17 (Immobilization level 5500.0 pg/mm2, Rmax 70.0 pg/mm2, ka 222473.098 M-1s-1, kd 1.517 1/s); 5.22 (Immobilization level 10000.0 pg/mm2, Rmax 57.0 pg/mm2, ka 286418.042 M-1s-1, kd 1.725 1/s); 5.29 (Immobilization level 12000.0 pg/mm2, Rmax 54.0 pg/mm2, ka 243003.449 M-1s-1, kd 1.258 1/s); 5.3 (Immobilization level 13000.0 pg/mm2, Rmax 74.0 pg/mm2, ka 258887.039 M-1s-1, kd 1.289 1/s).
In the case of `O=C(Nc1ccc2c(c1)CNC2)c1cc(Br)cc2[nH]ncc12`, the pKD by setting is: (Immobilization level 3900.0 pg/mm2, Rmax 38.0 pg/mm2, ka 289981.015 M-1s-1, kd 0.089 1/s) 6.51; (Immobilization level 4900.0 pg/mm2, Rmax 58.0 pg/mm2, ka 168121.167 M-1s-1, kd 0.102 1/s) 6.21; (Immobilization level 5500.0 pg/mm2, Rmax 62.0 pg/mm2, ka 169991.939 M-1s-1, kd 0.118 1/s) 6.16; (Immobilization level 10000.0 pg/mm2, Rmax 73.0 pg/mm2, ka 76775.421 M-1s-1, kd 0.125 1/s) 5.79; (Immobilization level 12000.0 pg/mm2, Rmax 147.0 pg/mm2, ka 18302.495 M-1s-1, kd 0.037 1/s) 5.69; (Immobilization level 13000.0 pg/mm2, Rmax 120.0 pg/mm2, ka 46201.966 M-1s-1, kd 0.079 1/s) 5.76.
`CNC(=O)[C@H](Nc1ccc2c(c1)CNC2)c1cc(Cl)cc2[nH]ncc12`: the pKD runs as follows: (Immobilization level 3900.0 pg/mm2, Rmax 42.0 pg/mm2, ka 444409.109 M-1s-1, kd 0.101 1/s) 6.65; (Immobilization level 4900.0 pg/mm2, Rmax 59.0 pg/mm2, ka 262811.946 M-1s-1, kd 0.117 1/s) 6.35; (Immobilization level 5500.0 pg/mm2, Rmax 61.0 pg/mm2, ka 294175.896 M-1s-1, kd 0.112 1/s) 6.42; (Immobilization level 10000.0 pg/mm2, Rmax 56.0 pg/mm2, ka 424251.343 M-1s-1, kd 0.126 1/s) 6.53; (Immobilization level 12000.0 pg/mm2, Rmax 69.0 pg/mm2, ka 214381.257 M-1s-1, kd 0.135 1/s) 6.2; (Immobilization level 13000.0 pg/mm2, Rmax 81.0 pg/mm2, ka 342437.146 M-1s-1, kd 0.116 1/s) 6.47.
As to `CNC(=O)[C@H](Nc1ccc2c(c1)CNC2)c1cccc2[nH]ncc12`, the pKD amounted to 5 (Immobilization level 3900.0 pg/mm2, Rmax 32.0 pg/mm2, ka 221759.296 M-1s-1, kd 2.211 1/s); 5.04 (Immobilization level 4900.0 pg/mm2, Rmax 43.0 pg/mm2, ka 260065.267 M-1s-1, kd 2.378 1/s); 5.02 (Immobilization level 5500.0 pg/mm2, Rmax 48.0 pg/mm2, ka 212060.721 M-1s-1, kd 2.045 1/s); 4.51 (Immobilization level 10000.0 pg/mm2, Rmax 60.0 pg/mm2, ka 93401.957 M-1s-1, kd 2.887 1/s); 5.07 (Immobilization level 12000.0 pg/mm2, Rmax 22.0 pg/mm2, ka 158759.097 M-1s-1, kd 1.348 1/s); 4.91 (Immobilization level 13000.0 pg/mm2, Rmax 39.0 pg/mm2, ka 126882.155 M-1s-1, kd 1.56 1/s).
`NCc1ccc(NC(=O)c2cc(Cl)cc3[nH]ncc23)cc1`: the pKD runs as follows: (Immobilization level 3900.0 pg/mm2, Rmax 39.0 pg/mm2, ka 344993.29 M-1s-1, kd 2.713 1/s) 5.11; (Immobilization level 4900.0 pg/mm2, Rmax 52.0 pg/mm2, ka 210233.557 M-1s-1, kd 2.157 1/s) 4.99; (Immobilization level 5500.0 pg/mm2, Rmax 46.0 pg/mm2, ka 296422.165 M-1s-1, kd 2.251 1/s) 5.12; (Immobilization level 10000.0 pg/mm2, Rmax 40.0 pg/mm2, ka 241734.917 M-1s-1, kd 1.766 1/s) 5.14; (Immobilization level 12000.0 pg/mm2, Rmax 57.0 pg/mm2, ka 217368.509 M-1s-1, kd 1.551 1/s) 5.15; (Immobilization level 13000.0 pg/mm2, Rmax 45.0 pg/mm2, ka 247269.193 M-1s-1, kd 1.32 1/s) 5.27.
As to `N[C@H]1Cc2ccc(NC(=O)c3cc(Cl)cc4[nH]ncc34)cc2C1`, the pKD reads like this: (Immobilization level 3900.0 pg/mm2, Rmax 32.0 pg/mm2, ka 340293.713 M-1s-1, kd 0.278 1/s) 6.09; (Immobilization level 4900.0 pg/mm2, Rmax 50.0 pg/mm2, ka 211944.111 M-1s-1, kd 0.288 1/s) 5.87; (Immobilization level 5500.0 pg/mm2, Rmax 52.0 pg/mm2, ka 230237.04 M-1s-1, kd 0.293 1/s) 5.9; (Immobilization level 10000.0 pg/mm2, Rmax 43.0 pg/mm2, ka 451655.452 M-1s-1, kd 0.518 1/s) 5.94; (Immobilization level 12000.0 pg/mm2, Rmax 66.0 pg/mm2, ka 170946.752 M-1s-1, kd 0.316 1/s) 5.73; (Immobilization level 13000.0 pg/mm2, Rmax 60.0 pg/mm2, ka 295502.849 M-1s-1, kd 0.406 1/s) 5.86.
For the molecule `C[C@@H](N)c1ccc(NC(=O)c2cc(Cl)cc3[nH]ncc23)cc1`, the pKD worked out at 5.11 (Immobilization level 3900.0 pg/mm2, Rmax 41.0 pg/mm2, ka 249513.67 M-1s-1, kd 1.946 1/s); 5.12 (Immobilization level 4900.0 pg/mm2, Rmax 50.0 pg/mm2, ka 225007.554 M-1s-1, kd 1.686 1/s); 5.06 (Immobilization level 5500.0 pg/mm2, Rmax 61.0 pg/mm2, ka 227099.936 M-1s-1, kd 1.979 1/s); 5.22 (Immobilization level 10000.0 pg/mm2, Rmax 53.0 pg/mm2, ka 348896.97 M-1s-1, kd 2.109 1/s); 5.14 (Immobilization level 12000.0 pg/mm2, Rmax 62.0 pg/mm2, ka 212895.642 M-1s-1, kd 1.524 1/s); 5.27 (Immobilization level 13000.0 pg/mm2, Rmax 66.0 pg/mm2, ka 290082.005 M-1s-1, kd 1.572 1/s).
On to `O=C1NCc2c1cccc2C(=O)Nc1ccc2c(c1)CNC2`, for which the pKD (Immobilization level 3900.0 pg/mm2, Rmax 18.0 pg/mm2, ka 393715.885 M-1s-1, kd 4.071 1/s) turned out to be 4.99; the pKD (Immobilization level 4900.0 pg/mm2, Rmax 15.0 pg/mm2, ka 235814.335 M-1s-1, kd 2.807 1/s) worked out at 4.92; the pKD (Immobilization level 5500.0 pg/mm2, Rmax 18.0 pg/mm2, ka 357121.96 M-1s-1, kd 4.231 1/s) was determined as 4.93; the pKD (Immobilization level 12000.0 pg/mm2, ka 172299.161 M-1s-1, kd 1.476 1/s) was 5.07; the pKD (Immobilization level 13000.0 pg/mm2, Rmax 19.0 pg/mm2, ka 18937.32 M-1s-1, kd 1.323 1/s) turned out to be 4.16.
Molecule `NS(=O)(=O)c1cc(Cl)cc(C(=O)Nc2ccc3c(c2)CNC3)c1` registered a pKD (Immobilization level 10000.0 pg/mm2, Rmax 26.0 pg/mm2, ka 224016.174 M-1s-1, kd 2.677 1/s) of 4.92; a pKD (Immobilization level 12000.0 pg/mm2, Rmax 52.0 pg/mm2, ka 213819.19 M-1s-1, kd 1.773 1/s) of 5.08; a pKD (Immobilization level 13000.0 pg/mm2, Rmax 31.0 pg/mm2, ka 267165.084 M-1s-1, kd 2.041 1/s) of 5.12.
On to `NCc1ccc(NC(=O)c2cc(Cl)cc3[nH]ncc23)cc1F`, for which the pKD came to 4.94 (Immobilization level 3900.0 pg/mm2, Rmax 23.0 pg/mm2, ka 241912.451 M-1s-1, kd 2.753 1/s); 5.14 (Immobilization level 4900.0 pg/mm2, Rmax 19.0 pg/mm2, ka 418363.843 M-1s-1, kd 3.02 1/s); 5 (Immobilization level 5500.0 pg/mm2, Rmax 22.0 pg/mm2, ka 268076.557 M-1s-1, kd 2.711 1/s); 4.95 (Immobilization level 12000.0 pg/mm2, Rmax 15.0 pg/mm2, ka 138303.314 M-1s-1, kd 1.565 1/s); 4.16 (Immobilization level 13000.0 pg/mm2, Rmax 64.0 pg/mm2, ka 32485.569 M-1s-1, kd 2.272 1/s).
Take `CC(=O)Nc1cc(Br)cc(C(=O)Nc2ccc3c(c2)CNC3)c1`: the pKD reads like this: (Immobilization level 3900.0 pg/mm2, Rmax 40.0 pg/mm2, ka 607998.487 M-1s-1, kd 0.155 1/s) 6.59; (Immobilization level 4900.0 pg/mm2, Rmax 52.0 pg/mm2, ka 391367.264 M-1s-1, kd 0.17 1/s) 6.36; (Immobilization level 5500.0 pg/mm2, Rmax 55.0 pg/mm2, ka 425641.507 M-1s-1, kd 0.187 1/s) 6.36; (Immobilization level 10000.0 pg/mm2, Rmax 42.0 pg/mm2, ka 618288.109 M-1s-1, kd 0.171 1/s) 6.56; (Immobilization level 12000.0 pg/mm2, Rmax 74.0 pg/mm2, ka 318554.659 M-1s-1, kd 0.182 1/s) 6.24; (Immobilization level 13000.0 pg/mm2, Rmax 61.0 pg/mm2, ka 520517.585 M-1s-1, kd 0.161 1/s) 6.51.
Consider `Cc1cc(CN)cc(NC(=O)c2cc(Cl)cc3[nH]ncc23)c1`, for which the pKD by setting is: (Immobilization level 10000.0 pg/mm2, Rmax 32.0 pg/mm2, ka 317735.356 M-1s-1, kd 1.709 1/s) 5.27; (Immobilization level 12000.0 pg/mm2, Rmax 41.0 pg/mm2, ka 352403.171 M-1s-1, kd 1.092 1/s) 5.51; (Immobilization level 13000.0 pg/mm2, Rmax 26.0 pg/mm2, ka 657032.757 M-1s-1, kd 1.65 1/s) 5.6.
